# Assay results published in paper PMC5700166.
# Columns and labels:
# Experiment in all cases: protein-binding microarray (PBM); PBM: ~300 nM protein, 6 mM HEPES pH 7.8, 80 mM KCl, 0.5 mM EDTA, 0.5 mM EGTA, 6% glycerol, 35 ng/ul poly-dIdC, 1% milk, 1 h, room temperature; Ap Aiptasia and Nv Nematostella (sea anemones) / Co Capsaspora / Aq Amphimedon (sponge) / Dm Drosophila / Hu human; RHD is the Rel homology domain; high values mean tight binding
# Settings in all cases: dsDNA, one strand shown
# GST-Ap-NF-kB RHD = target: T1, GST-Ap-NF-kB RHD (Exaiptasia pallida (Aiptasia), UniProt A0A913YAJ5 2-422)
# T1 sequence: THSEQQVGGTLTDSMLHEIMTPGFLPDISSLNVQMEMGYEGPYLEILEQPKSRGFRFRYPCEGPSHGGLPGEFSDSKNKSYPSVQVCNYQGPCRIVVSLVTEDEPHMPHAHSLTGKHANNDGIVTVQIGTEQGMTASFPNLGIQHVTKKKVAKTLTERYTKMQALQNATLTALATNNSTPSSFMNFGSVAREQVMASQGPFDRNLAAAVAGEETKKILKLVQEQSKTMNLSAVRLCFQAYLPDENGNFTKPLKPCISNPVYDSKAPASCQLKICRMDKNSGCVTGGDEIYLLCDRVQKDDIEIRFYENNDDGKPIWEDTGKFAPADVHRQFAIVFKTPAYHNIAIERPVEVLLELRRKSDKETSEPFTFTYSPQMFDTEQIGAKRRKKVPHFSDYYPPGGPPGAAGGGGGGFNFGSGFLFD
# [1] = target: T2, GST-Nv-NF-kB (Cys allele) (Nematostella vectensis, UniProt E5G601 2-411)
# T2 sequence: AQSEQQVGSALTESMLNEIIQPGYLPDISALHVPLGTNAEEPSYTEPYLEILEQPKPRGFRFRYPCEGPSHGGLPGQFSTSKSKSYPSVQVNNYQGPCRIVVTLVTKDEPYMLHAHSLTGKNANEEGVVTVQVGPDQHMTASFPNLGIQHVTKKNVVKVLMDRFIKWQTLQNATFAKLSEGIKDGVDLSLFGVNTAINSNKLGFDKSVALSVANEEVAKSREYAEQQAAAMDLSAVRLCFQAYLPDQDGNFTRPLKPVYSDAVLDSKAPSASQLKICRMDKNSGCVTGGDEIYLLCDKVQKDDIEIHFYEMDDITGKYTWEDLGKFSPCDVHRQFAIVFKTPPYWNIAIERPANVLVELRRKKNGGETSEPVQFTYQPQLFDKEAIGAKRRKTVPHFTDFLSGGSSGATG
# GST-Co-NF-kB = target: T3, GST-Co-NF-kB (Capsaspora owczarzaki, UniProt F1ARL5 200-546)
# T3 sequence: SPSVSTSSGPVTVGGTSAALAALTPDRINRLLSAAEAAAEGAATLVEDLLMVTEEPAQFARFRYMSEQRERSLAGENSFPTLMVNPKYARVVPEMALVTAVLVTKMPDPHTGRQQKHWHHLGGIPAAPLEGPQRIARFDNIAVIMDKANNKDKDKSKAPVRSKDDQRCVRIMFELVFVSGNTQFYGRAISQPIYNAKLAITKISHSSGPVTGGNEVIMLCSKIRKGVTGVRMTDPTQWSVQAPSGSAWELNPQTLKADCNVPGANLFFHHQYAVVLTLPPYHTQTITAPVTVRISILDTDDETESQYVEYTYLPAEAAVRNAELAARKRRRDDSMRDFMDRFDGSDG
# GST-Dm-Relish = target: T4, GST-Dm-Relish (Drosophila melanogaster, UniProt Q94527 99-473)
# T4 sequence: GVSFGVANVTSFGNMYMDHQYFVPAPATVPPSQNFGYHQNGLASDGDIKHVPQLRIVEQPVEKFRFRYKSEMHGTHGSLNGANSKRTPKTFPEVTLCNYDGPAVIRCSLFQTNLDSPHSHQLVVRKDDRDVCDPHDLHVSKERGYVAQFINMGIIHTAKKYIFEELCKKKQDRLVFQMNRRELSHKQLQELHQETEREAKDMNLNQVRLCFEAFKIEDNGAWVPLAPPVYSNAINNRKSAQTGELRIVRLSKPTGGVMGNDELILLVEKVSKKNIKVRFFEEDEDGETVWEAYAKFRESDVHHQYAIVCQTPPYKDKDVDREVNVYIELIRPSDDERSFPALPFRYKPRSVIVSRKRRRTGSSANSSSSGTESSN
# GST-Aq-NF-kB = target: T5, GST-Aq-NF-kB (Amphimedon queenslandica, UniProt A9Y5G7 2-389)
# T5 sequence: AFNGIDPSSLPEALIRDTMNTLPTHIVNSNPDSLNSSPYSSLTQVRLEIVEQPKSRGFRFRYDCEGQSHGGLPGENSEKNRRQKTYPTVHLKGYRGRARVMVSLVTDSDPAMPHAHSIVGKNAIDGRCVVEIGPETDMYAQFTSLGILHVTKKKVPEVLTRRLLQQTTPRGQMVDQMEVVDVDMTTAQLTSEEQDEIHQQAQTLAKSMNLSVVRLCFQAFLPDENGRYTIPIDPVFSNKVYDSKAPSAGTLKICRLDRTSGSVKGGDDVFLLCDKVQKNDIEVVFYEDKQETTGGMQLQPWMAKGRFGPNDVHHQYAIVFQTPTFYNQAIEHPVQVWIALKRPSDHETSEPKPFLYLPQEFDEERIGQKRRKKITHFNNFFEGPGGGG
Sequence,binding signal (GST-Ap-NF-kB RHD),binding signal [1],binding signal (GST-Co-NF-kB),binding signal (GST-Dm-Relish),binding signal (GST-Aq-NF-kB)
CCGATTAACATCAAAAAATGCCCTGATGTTAATCGGGTCTTGATTCGCTTGACGCTGCTG,2.08 z-score,3.03 z-score,1 z-score,3.67 z-score,4.05 z-score
CCGATTAACATCAAAAATCCCATTGATGTTAATCGGGTCTTGATTCGCTTGACGCTGCTG,3.2 z-score,3.67 z-score,1.08 z-score,7.97 z-score,3.96 z-score
CCGATTAACATCACGGGAATCCCTGATGTTAATCGGGTCTTGATTCGCTTGACGCTGCTG,6.64 z-score,5.96 z-score,3.81 z-score,10.1 z-score,7.15 z-score
CCGATTAACATCAATTTCCCGCCTGATGTTAATCGGGTCTTGATTCGCTTGACGCTGCTG,2.79 z-score,3.63 z-score,3.64 z-score,1.31 z-score,2.64 z-score
CCGATTAACATCAGAAGATTCCCTGATGTTAATCGGGTCTTGATTCGCTTGACGCTGCTG,3.38 z-score,4.85 z-score,3.43 z-score,3.48 z-score,5.19 z-score
CCGATTAACATCAGGGAATATTATGATGTTAATCGGGTCTTGATTCGCTTGACGCTGCTG,5.06 z-score,5.86 z-score,3.81 z-score,3 z-score,5.75 z-score
CCGATTAACATCAGAAATCCCGCTGATGTTAATCGGGTCTTGATTCGCTTGACGCTGCTG,3.54 z-score,2.85 z-score,1.57 z-score,4.94 z-score,3.08 z-score
CCGATTAACATCAGGGAGATACCTGATGTTAATCGGGTCTTGATTCGCTTGACGCTGCTG,4 z-score,4.81 z-score,1.64 z-score,4.25 z-score,7.69 z-score
CCGATTAACATCAAATATACCCCTGATGTTAATCGGGTCTTGATTCGCTTGACGCTGCTG,4.01 z-score,3.4 z-score,5.87 z-score,2.64 z-score,4.15 z-score
CCGATTAACATCACACATTTCCCTGATGTTAATCGGGTCTTGATTCGCTTGACGCTGCTG,2.78 z-score,4.57 z-score,4.08 z-score,1.1 z-score,3.88 z-score
CCGATTAACATCAGGGGATTAGATGATGTTAATCGGGTCTTGATTCGCTTGACGCTGCTG,4.5 z-score,4.8 z-score,2.75 z-score,3.13 z-score,3.91 z-score
CCGATTAACATCACACCACCCCCTGATGTTAATCGGGTCTTGATTCGCTTGACGCTGCTG,3.79 z-score,2.72 z-score,2.88 z-score,2.4 z-score,3.3 z-score
CCGATTAACATCAGGGGGTGTAATGATGTTAATCGGGTCTTGATTCGCTTGACGCTGCTG,3.57 z-score,3.16 z-score,3.87 z-score,3.25 z-score,3.21 z-score
CCGATTAACATCAGGACACCCCCTGATGTTAATCGGGTCTTGATTCGCTTGACGCTGCTG,6.35 z-score,5.22 z-score,2.5 z-score,6.86 z-score,7.67 z-score
CCGATTAACATCAGGGATACCCCTGATGTTAATCGGGTCTTGATTCGCTTGACGCTGCTG,6.66 z-score,5.69 z-score,4 z-score,7.22 z-score,6.98 z-score
CCGATTAACATCAGGGGAATGACTGATGTTAATCGGGTCTTGATTCGCTTGACGCTGCTG,5.81 z-score,6.43 z-score,3.9 z-score,5.22 z-score,5.09 z-score
CCGATTAACATCAGGGGGGCACCTGATGTTAATCGGGTCTTGATTCGCTTGACGCTGCTG,4.84 z-score,3.13 z-score,3.02 z-score,3.62 z-score,4.5 z-score
CCGATTAACATCAAGTATTCCCATGATGTTAATCGGGTCTTGATTCGCTTGACGCTGCTG,2.44 z-score,2.26 z-score,3.57 z-score,2 z-score,1.85 z-score

Sequence,binding signal (GST-Ap-NF-kB RHD),binding signal [1],binding signal (GST-Co-NF-kB),binding signal (GST-Dm-Relish),binding signal (GST-Aq-NF-kB)
CCGATTAACATCAGGATCTCCCCTGATGTTAATCGGGTCTTGATTCGCTTGACGCTGCTG,7.91 z-score,5.49 z-score,4.26 z-score,5.64 z-score,6.38 z-score
CCGATTAACATCACCCAACCCCCTGATGTTAATCGGGTCTTGATTCGCTTGACGCTGCTG,4.6 z-score,2.94 z-score,2.21 z-score,4.3 z-score,3.45 z-score
CCGATTAACATCAAGCACCCCCTTGATGTTAATCGGGTCTTGATTCGCTTGACGCTGCTG,4.4 z-score,3.21 z-score,1.76 z-score,2.85 z-score,4.66 z-score
CCGATTAACATCAGAAATCTCCCTGATGTTAATCGGGTCTTGATTCGCTTGACGCTGCTG,3.4 z-score,5.21 z-score,2.43 z-score,1.79 z-score,5.79 z-score
CCGATTAACATCACAAATTCCCATGATGTTAATCGGGTCTTGATTCGCTTGACGCTGCTG,2.52 z-score,4.43 z-score,2.69 z-score,4.72 z-score,3.15 z-score
CCGATTAACATCACAGCCCCCCCTGATGTTAATCGGGTCTTGATTCGCTTGACGCTGCTG,4.64 z-score,3.58 z-score,3.34 z-score,4.81 z-score,3.82 z-score
CCGATTAACATCACGGACTCCCCTGATGTTAATCGGGTCTTGATTCGCTTGACGCTGCTG,5.18 z-score,3.32 z-score,3.37 z-score,6.19 z-score,4.33 z-score
CCGATTAACATCAGGAGTCCCCATGATGTTAATCGGGTCTTGATTCGCTTGACGCTGCTG,6.21 z-score,4.39 z-score,2.23 z-score,7.3 z-score,4.27 z-score
CCGATTAACATCAACGCCCCCCCTGATGTTAATCGGGTCTTGATTCGCTTGACGCTGCTG,5.09 z-score,4.29 z-score,4.15 z-score,4.35 z-score,4.73 z-score
CCGATTAACATCAAGTGTTTCCCTGATGTTAATCGGGTCTTGATTCGCTTGACGCTGCTG,2.2 z-score,3.22 z-score,3.78 z-score,4.7 z-score,3.79 z-score
CCGATTAACATCACGGGACCCCCTGATGTTAATCGGGTCTTGATTCGCTTGACGCTGCTG,6.47 z-score,3.01 z-score,1.75 z-score,6.84 z-score,3.7 z-score
CCGATTAACATCAGATTCTCCCCTGATGTTAATCGGGTCTTGATTCGCTTGACGCTGCTG,5.2 z-score,5.25 z-score,6.76 z-score,1.92 z-score,4.43 z-score
CCGATTAACATCAGGGGAGCCCCTGATGTTAATCGGGTCTTGATTCGCTTGACGCTGCTG,8.45 z-score,6.25 z-score,3.64 z-score,8.74 z-score,8.27 z-score
CCGATTAACATCAGGGAGTTACCTGATGTTAATCGGGTCTTGATTCGCTTGACGCTGCTG,4.03 z-score,5.22 z-score,2.38 z-score,7.17 z-score,7.22 z-score
CCGATTAACATCAGGGGGCGCACTGATGTTAATCGGGTCTTGATTCGCTTGACGCTGCTG,3.71 z-score,3.04 z-score,2.37 z-score,4.13 z-score,4.79 z-score
CCGATTAACATCACCCCTCCCCGTGATGTTAATCGGGTCTTGATTCGCTTGACGCTGCTG,5.01 z-score,3.48 z-score,4.15 z-score,3.47 z-score,3.26 z-score
CCGATTAACATCAAATCTTTCCCTGATGTTAATCGGGTCTTGATTCGCTTGACGCTGCTG,3.05 z-score,5.25 z-score,5.78 z-score,1.24 z-score,4.92 z-score
